# Results reported in PubChem BioAssay (NCATS).
# Records with an inconclusive call do not appear. A call without a number means that no potency is given here. Active and inactive are the calls of the source. The call rests on the fitted dose curve.
# Assay: Primary qHTS for Huh7 cytotoxicity: counterscreen for inhibitors of MERS-S pseudotyped particle cell entry (AID 1479147)
# Details: cell viability read-out; series mostly up to 57.1 µM
row,Structure (SMILES),Potency
1,COC(=O)Nc1nc2ccc(Sc3ccccc3)cc2[nH]1,inactive
2,C#CCN(C)Cc1ccccc1,inactive
3,O=C1OC2(c3ccccc31)c1cc(I)c(O)c(I)c1Oc1c2cc(I)c(O)c1I,inactive
4,CC(C(=O)O)c1ccc2c(c1)Cc1cccnc1O2 (stereo unspecified),inactive
5,C=CC[N+]1([C@H]2C[C@H]3[C@@H]4CC[C@H]5C[C@H](OC(C)=O)[C@@H](N6CCCCC6)C[C@]5(C)[C@H]4CC[C@]3(C)[C@H]2OC(=O)CC)CCCCC1,inactive
6,C[C@@H]1C[C@H]2[C@@H]3CCC4=CC(=O)C=C[C@]4(C)[C@@]3(Cl)[C@@H](O)C[C@]2(C)[C@@]1(OC(=O)c1ccco1)C(=O)CCl,inactive
7,CC1(C)[C@H](C(=O)O)N2C(=O)C[C@H]2S1(=O)=O,inactive
8,CC(=O)O[C@H]1C[C@@H]2CC[C@@H]3[C@H](CC[C@@]4(C)[C@H]3C[C@H]([N+]3(C)CCCCC3)[C@@H]4OC(C)=O)[C@@]2(C)C[C@@H]1N1CCCCC1,inactive
9,C[C@]12CC[C@@H]3c4ccc(O)cc4CC[C@H]3[C@@H]1CC[C@@H]2OC(=O)CCC1CCCC1,inactive
10,CCC(=O)Oc1ccc2c(c1)CC[C@@H]1[C@@H]2CC[C@@]2(C)[C@H]1C[C@@H](OC(=O)CC)[C@@H]2OC(=O)CC,inactive
11,CC1(C)O[C@@H]2C[C@H]3[C@@H]4C[C@H](F)C5=CC(=O)CC[C@]5(C)[C@H]4[C@@H](O)C[C@]3(C)[C@]2(C(=O)CO)O1,inactive
12,CCOC(=O)c1cccc(N)c1,inactive
13,COc1cc(NS(=O)(=O)c2ccc(N)cc2)nc(OC)n1,inactive
14,CCCCC1(COC(=O)CCC(=O)O)C(=O)N(c2ccccc2)N(c2ccccc2)C1=O,inactive
15,C[C@H]1COc2c(C3(N)CC3)c(F)cc3c(=O)c(C(=O)O)cn1c23,inactive
16,OC1C(O)C(O)C(O)C(O)C1O (stereo unspecified),inactive
17,O=C1C(CCS(=O)c2ccccc2)C(=O)N(c2ccccc2)N1c1ccccc1 (stereo unspecified),inactive
18,CC(=O)N(CC(=O)N(C)C)c1ccccc1,inactive
19,CNC1CCCN(c2c(F)cc3c(=O)c(C(=O)O)cn(C4CC4)c3c2OC)C1 (stereo unspecified),inactive

row,Structure (SMILES),Potency
1,CC(O)Cn1cnc2c1c(=O)n(C)c(=O)n2C (stereo unspecified),inactive
2,N[C@H](Cc1c[nH]c2ccccc12)C(=O)O,inactive
3,O=C(O)CCC(=O)Nc1ccc(S(=O)(=O)Nc2nccs2)cc1,inactive
4,NCC1CCC(C(=O)Oc2ccc(CCC(=O)O)cc2)CC1 (stereo unspecified),inactive
5,C[C@@H]1C[C@H]2[C@@H]3CCC4=CC(=O)C=C[C@]4(C)[C@@]3(F)[C@@H](O)C[C@]2(C)[C@@]1(O)C(=O)COC(=O)c1ccncc1,inactive
6,CCN(CC)CCNC(C(=O)OCCC(C)C)c1ccccc1 (stereo unspecified),inactive
7,Cc1cccc(N(C)C(=S)Oc2ccc3c(c2)CCC3)c1,inactive
8,O=[N+]([O-])c1nccn1CO[C@@H](CO)[C@H](O)CO,inactive
9,CC[N+]1(CC)CCC(=C(c2ccccc2)c2ccccc2)C1C (stereo unspecified),inactive
10,CN(C)CCn1nnnc1SCC1=C(C(=O)O)N2C(=O)[C@@H](NC(=O)Cc3csc(N)n3)[C@H]2SC1,inactive
11,O=C(O)c1cn(-c2ccc(F)cc2)c2cc(N3CCNCC3)c(F)cc2c1=O,inactive
12,Oc1cc(O)c2c(c1)O[C@H](c1ccc(O)c(O)c1)[C@H](O)C2,inactive
13,CN(C)C(=O)Oc1cccc([N+](C)(C)C)c1,inactive
14,O=C(NN1CCCC1)NS(=O)(=O)c1ccc(Cl)cc1,inactive
15,C/C=C/c1ccc(O)c(OC)c1,inactive
16,CCCCC(=O)O[C@]1(C(=O)CO)CC[C@H]2[C@@H]3CCC4=CC(=O)CC[C@]4(C)[C@H]3[C@@H](O)C[C@@]21C,inactive
17,Cc1[nH]c(=O)c(C#N)cc1-c1ccc2nccn2c1,inactive
18,CCCCNc1cc(C(=O)O)cc(S(N)(=O)=O)c1Oc1ccccc1,inactive
19,Cc1cccc(N(C)C(=S)Oc2ccc3ccccc3c2)c1,inactive

# Assay: Primary qHTS for inhibitors of MERS-S pseudo-typed particle cell entry (AID 1479149); further: nearly all actives have a fitted effect of over 60% in size
# Details: MERS-S pseudotyped particle entry, luciferase; series mostly up to 57.1 µM
row,Structure (SMILES),Potency
1,COC(=O)Nc1nc2ccc(Sc3ccccc3)cc2[nH]1,inactive
2,C#CCN(C)Cc1ccccc1,inactive
3,O=C1OC2(c3ccccc31)c1cc(I)c(O)c(I)c1Oc1c2cc(I)c(O)c1I,inactive
4,CC(C(=O)O)c1ccc2c(c1)Cc1cccnc1O2 (stereo unspecified),inactive
5,C=CC[N+]1([C@H]2C[C@H]3[C@@H]4CC[C@H]5C[C@H](OC(C)=O)[C@@H](N6CCCCC6)C[C@]5(C)[C@H]4CC[C@]3(C)[C@H]2OC(=O)CC)CCCCC1,inactive
6,C[C@@H]1C[C@H]2[C@@H]3CCC4=CC(=O)C=C[C@]4(C)[C@@]3(Cl)[C@@H](O)C[C@]2(C)[C@@]1(OC(=O)c1ccco1)C(=O)CCl,inactive
7,CC1(C)[C@H](C(=O)O)N2C(=O)C[C@H]2S1(=O)=O,inactive
8,CC(=O)O[C@H]1C[C@@H]2CC[C@@H]3[C@H](CC[C@@]4(C)[C@H]3C[C@H]([N+]3(C)CCCCC3)[C@@H]4OC(C)=O)[C@@]2(C)C[C@@H]1N1CCCCC1,inactive
9,C[C@]12CC[C@@H]3c4ccc(O)cc4CC[C@H]3[C@@H]1CC[C@@H]2OC(=O)CCC1CCCC1,inactive
10,CCC(=O)Oc1ccc2c(c1)CC[C@@H]1[C@@H]2CC[C@@]2(C)[C@H]1C[C@@H](OC(=O)CC)[C@@H]2OC(=O)CC,inactive
11,CC1(C)O[C@@H]2C[C@H]3[C@@H]4C[C@H](F)C5=CC(=O)CC[C@]5(C)[C@H]4[C@@H](O)C[C@]3(C)[C@]2(C(=O)CO)O1,inactive
12,CCOC(=O)c1cccc(N)c1,inactive
13,COc1cc(NS(=O)(=O)c2ccc(N)cc2)nc(OC)n1,inactive
14,CCCCC1(COC(=O)CCC(=O)O)C(=O)N(c2ccccc2)N(c2ccccc2)C1=O,inactive
15,C[C@H]1COc2c(C3(N)CC3)c(F)cc3c(=O)c(C(=O)O)cn1c23,inactive
16,OC1C(O)C(O)C(O)C(O)C1O (stereo unspecified),inactive
17,O=C1C(CCS(=O)c2ccccc2)C(=O)N(c2ccccc2)N1c1ccccc1 (stereo unspecified),inactive
18,CC(=O)N(CC(=O)N(C)C)c1ccccc1,inactive
19,CNC1CCCN(c2c(F)cc3c(=O)c(C(=O)O)cn(C4CC4)c3c2OC)C1 (stereo unspecified),inactive

row,Structure (SMILES),Potency
1,CC(O)Cn1cnc2c1c(=O)n(C)c(=O)n2C (stereo unspecified),inactive
2,N[C@H](Cc1c[nH]c2ccccc12)C(=O)O,inactive
3,O=C(O)CCC(=O)Nc1ccc(S(=O)(=O)Nc2nccs2)cc1,inactive
4,NCC1CCC(C(=O)Oc2ccc(CCC(=O)O)cc2)CC1 (stereo unspecified),inactive
5,C[C@@H]1C[C@H]2[C@@H]3CCC4=CC(=O)C=C[C@]4(C)[C@@]3(F)[C@@H](O)C[C@]2(C)[C@@]1(O)C(=O)COC(=O)c1ccncc1,inactive
6,CCN(CC)CCNC(C(=O)OCCC(C)C)c1ccccc1 (stereo unspecified),inactive
7,Cc1cccc(N(C)C(=S)Oc2ccc3c(c2)CCC3)c1,inactive
8,O=[N+]([O-])c1nccn1CO[C@@H](CO)[C@H](O)CO,inactive
9,CC[N+]1(CC)CCC(=C(c2ccccc2)c2ccccc2)C1C (stereo unspecified),inactive
10,CN(C)CCn1nnnc1SCC1=C(C(=O)O)N2C(=O)[C@@H](NC(=O)Cc3csc(N)n3)[C@H]2SC1,inactive
11,O=C(O)c1cn(-c2ccc(F)cc2)c2cc(N3CCNCC3)c(F)cc2c1=O,inactive
12,Oc1cc(O)c2c(c1)O[C@H](c1ccc(O)c(O)c1)[C@H](O)C2,inactive
13,CN(C)C(=O)Oc1cccc([N+](C)(C)C)c1,inactive
14,O=C(NN1CCCC1)NS(=O)(=O)c1ccc(Cl)cc1,inactive
15,C/C=C/c1ccc(O)c(OC)c1,inactive
16,CCCCC(=O)O[C@]1(C(=O)CO)CC[C@H]2[C@@H]3CCC4=CC(=O)CC[C@]4(C)[C@H]3[C@@H](O)C[C@@]21C,inactive
17,Cc1[nH]c(=O)c(C#N)cc1-c1ccc2nccn2c1,inactive
18,CCCCNc1cc(C(=O)O)cc(S(N)(=O)=O)c1Oc1ccccc1,inactive
19,Cc1cccc(N(C)C(=S)Oc2ccc3ccccc3c2)c1,inactive
